Assay results published in the supplement of paper PMC13380429.
Values without a mark were called inactive.

System: Vero E6 infected with SARS-CoV-2
Assay: inhibition of SARS-CoV-2 cytopathic effect; higher = more antiviral protection, active = above 15
Settings: 48 h

Structure (SMILES)	inhibition of SARS-CoV-2 cytopathic effect (1 nM)	inhibition of SARS-CoV-2 cytopathic effect (8.33 nM)	inhibition of SARS-CoV-2 cytopathic effect (100 nM)	inhibition of SARS-CoV-2 cytopathic effect (833.33 nM)	inhibition of SARS-CoV-2 cytopathic effect (10000 nM)
COc1ccc(C(=O)c2c(C)n(CCN3CCOCC3)c3ccccc23)cc1 [pravadoline]	3.43%	2.8%	-0.1%	-1.26%	-0.15%
Oc1ccc(/C=C/c2cc(O)cc(O)c2)cc1 [resveratrol]	1.06%	0.64%	-2.17%	-0.25%	3.82%
CN1CCN(c2nc(C3=C(c4c[nH]c5ccccc45)C(=O)NC3=O)c3ccccc3n2)CC1 [sotrastaurin]	0.12%	1.74%	-0.57%	-1.82%	4.89%
CC(=O)C1=C(O)[C@@H]2[C@H]3c4c[nH]c5cccc(c45)C[C@H]3C(C)(C)N2C1=O [cyclopiazonic-acid]	0.48%	0.86%	2%	-0.85%	14.2%
CC1COc2c(N3CCN(C)CC3)c(F)cc3c(=O)c(C(=O)O)cn1c23 (stereo not given) [ofloxacin]	1.97%	0.365%	0.065%	-0.975%	1.25%
CCCn1c(=O)c2[nH]c(C3CCCC3)nc2n(CCC)c1=O	2.33%	2.47%	1.58%	-1.44%	1.86%
CCn1c2ccccc2c2cc(Nc3ccnc(NCCCN4CCOCC4)n3)ccc21	-2.13%	-1.13%	0.05%	-0.2%	69.3% (active)
Cn1nnc2c(C(N)=O)ncn2c1=O [temozolomide]	0.73%	-1.46%	-0.92%	-0.44%	-1.79%
O=C(/C=C/c1cccc(F)c1)NC1CC1 [cinflumide]	2.05%	3.3%	0.17%	2.25%	8.23%
Cc1cc(Cn2cnc3c2C[C@@H](C(=O)O)N(C(=O)C(c2ccccc2)c2ccccc2)C3)ccc1N(C)C	-2.45%	-1.75%	-3.61%	-1.45%	0.19%
COc1cc(C)nc(-n2nc(C)cc2OC)n1 [epirizole]	1.56%	3.82%	-0.67%	0.65%	-2.64%
O=C(N[C@H](CO)[C@H](O)c1ccc([N+](=O)[O-])cc1)C(Cl)Cl [chloramphenicol]	0.28%	-0.6%	-1.23%	0.21%	-3.04%
COc1ccc2[nH]c([S+]([O-])Cc3ncc(C)c(OC)c3C)nc2n1 (stereo not given) [tenatoprazole]	-9.92%	-12.8%	-7.87%	-11.3%	2.26%
COc1cc2c(NC3CCN(C(C)C)CC3)nc(C3CCCCC3)nc2cc1OCCCN1CCCC1	0.58%	-2.43%	-1.38%	-2.98%	59.6% (active)
CCC1(C2=NCCN2)Cc2ccccc2O1 (stereo not given) [efaroxan]	-0.76%	-1.17%	-0.66%	-2.93%	-3.79%
O=c1[nH]c(=O)n([C@H]2C[C@H](O)[C@@H](CO)O2)cc1/C=C/Br [brivudine]	1.67%	0.21%	0.44%	-0.42%	-0.09%
CCCCC(=O)O[C@]1(C(=O)CO)[C@@H](C)C[C@H]2[C@@H]3CCC4=CC(=O)C=C[C@]4(C)[C@@]3(F)[C@@H](O)C[C@@]21C	-3%	-2.7%	-2.96%	-2.78%	-4.48%
Nc1ccc(C(=O)O)c(O)c1 [aminosalicylate]	-3.85%	-0.82%	-0.9%	0.11%	0.97%
CCOc1cncc(/C=C/CCNC)c1	0.97%	-1.63%	-0.92%	0.41%	3.59%
O=C1C[C@@H](c2ccc(O)cc2)Oc2cc(O)ccc21	-0.59%	2.87%	2.13%	1.65%	12%
